Screening results (PubChem)
GPR151 activ: activators of human GPR151, primary screen, cell-based, PathHunter beta-arrestin, luminescence; G-protein coupled receptor 151 (Homo sapiens), Q8TDV0; PathHunter beta-arrestin GPR151 cells; activation, % at 11.2 µM; actives 1% (n = 650,000); AID 1508602, 2020; in the data active = activation above about 4.9%;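 also: 0% = median of compound wells and 100% = cells with positive control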
MITF primary: MITF inhibitors, primary screen, biochemical, AlphaScreen, human; Microphthalmia-associated transcription factor (Homo sapiens), O75030; AlphaScreen MITF homodimerization, bead proximity signal; inhibition, % at 2.6 µM; actives 0.91% (n = 650,000); AID 1259374, 2018; in the data active = inhibition above about 50%;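 also: 0% = vehicle wells with protein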
FBW7 act: FBW7 E3 ligase activators, primary screen, biochemical, AlphaScreen, human. F-box/WD repeat-containing protein 7 (Homo sapiens), Q969H0. AlphaScreen FBW7–phospho-cyclin E peptide binding, activator screen. normalized activity (activation), % at 26.1 µM. actives 0.13% (n = 650,000); in the data active = normalized activity above about 1.9%;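 also: purified mutant Fbw7 with reduced substrate affinity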
Target sequence (Q969H0 whole entry, looked up): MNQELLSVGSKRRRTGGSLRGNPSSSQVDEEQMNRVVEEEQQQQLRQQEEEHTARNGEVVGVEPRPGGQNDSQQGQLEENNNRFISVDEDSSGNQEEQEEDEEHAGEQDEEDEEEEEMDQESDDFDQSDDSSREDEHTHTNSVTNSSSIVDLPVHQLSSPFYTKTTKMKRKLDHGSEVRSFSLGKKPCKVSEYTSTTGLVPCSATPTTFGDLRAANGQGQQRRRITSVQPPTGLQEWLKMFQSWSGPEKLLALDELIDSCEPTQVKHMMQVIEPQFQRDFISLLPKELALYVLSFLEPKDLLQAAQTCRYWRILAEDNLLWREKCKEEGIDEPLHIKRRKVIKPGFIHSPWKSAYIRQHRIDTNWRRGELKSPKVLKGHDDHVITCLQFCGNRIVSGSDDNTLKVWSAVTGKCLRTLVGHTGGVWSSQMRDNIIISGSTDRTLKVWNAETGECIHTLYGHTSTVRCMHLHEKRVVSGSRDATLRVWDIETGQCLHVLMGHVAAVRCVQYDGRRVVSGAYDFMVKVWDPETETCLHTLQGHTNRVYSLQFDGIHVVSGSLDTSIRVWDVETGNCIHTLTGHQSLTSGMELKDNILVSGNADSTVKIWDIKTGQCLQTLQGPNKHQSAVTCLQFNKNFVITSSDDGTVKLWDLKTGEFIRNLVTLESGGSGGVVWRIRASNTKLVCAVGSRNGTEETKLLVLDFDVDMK
TEAD-YAP block: TEAD-YAP interaction inhibition, primary screen, TEAD-YAP interaction inhibitor project, luminescence, HEK-TIYL cells; TEAD-Gal4/YAP UAS-luciferase luminescence; inhibition, % at 9.12 µM; actives 1.4% (n = 640,000); in the data active = inhibition above about 32%;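 also: 0% = median of test compound wells and 100% = reference inhibitor wells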
MITF confirm: MITF inhibitors, retest of hits, confirmation, biochemical, AlphaScreen, triplicate; shares compounds with MITF primary; AlphaScreen MITF homodimerization, biotin/His-MITF beads; inhibition, % at 2.6 µM; actives 16% (n = 4,700); AID 1259372, 2018;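 active = inhibition above a cutoff derived from the DMSO control wells, cut at about 28% in these data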;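 also: 0% = MITF dimer wells with DMSO only; inhibitors lower the bead chemiluminescence by keeping MITF from dimerizing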
AlphaScreen intf2: AlphaScreen optical interference compounds, counter-screen for MITF inhibitor project, biochemical, triplicate; shares compounds with MITF primary; LysRS AlphaScreen counterscreen, signal interference; inhibition, % at 2.6 µM; actives 7.6% (n = 4,700); AID 1259376, 2018;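 active = inhibition above a cutoff derived from the DMSO control wells, cut at about 30% in these data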
Active calls of the source: *; · = no result shown. Shown are actives, neighbours in structure and some others; about 3.5% of the full set was active somewhere.

SMILES | GPR151 activ | MITF primary | FBW7 act | TEAD-YAP block | MITF confirm | AlphaScreen intf2
O=C(c1cccc(Cl)c1)N1CCN(Cc2cccc(F)c2)CC1 | 0 | 67* | 0 | 3 | -4 | 6
CCc1ccc(CN2CCN(Cc3cc(OC)c(OC)c(OC)c3)CC2)cc1 | 0 | 58* | 0 | 2 | -3 | 1
CCCCC(=O)NC(c1ccco1)c1cc([N+](=O)[O-])c2cccnc2c1O (stereo not given) | -1 | 10 | 0 | 3 | · | ·
Cc1ccc2nc(-c3cc(Cl)c(N)c(Cl)c3)sc2c1 | -1 | 3 | 0 | -47 | · | ·
O=C(O)Cc1cc(=O)n(-c2ccccn2)[nH]1 | -1 | 117* | -1 | -4 | 118* | 100*
COC(=O)c1sc2cc([N+](=O)[O-])cc(SCC(C)C)c2c1-n1cccc1 | -2 | 15 | 0 | -1 | · | ·
COc1ccc(CN2CCC(N3CCCC3)CC2)cc1 | 0 | 52* | 0 | -2 | 3 | 3
C=CCc1ccccc1OCCCCN1CCN(C)CC1 | 0 | 57* | 0 | -4 | -7 | -4
O=C(O)c1ccc(/C=C/c2nc3ccccc3s2)cc1 | -2 | -3 | 0 | -40 | · | ·
Cc1ccccc1NC(=O)c1ccccc1N(Cc1ccccc1)S(C)(=O)=O | -1 | 55* | 0 | 7 | -2 | 6
CN(C)CC(=O)Nc1cc(N(C)C)nc2ccccc12 | 4 | 62* | 0 | -1 | 7 | -5
CC1CCCCN1C(=O)CN(Cc1ccccc1Cl)S(=O)(=O)c1ccccc1F (stereo not given) | -1 | -7 | 0 | -2 | · | ·
C/C(CC12CC3CC(CC(C3)C1)C2)=N\NC(N)=O | 2 | 53* | 0 | -7 | 1 | -2
C/C=C/c1ccc(OCCCCN2CC(C)OC(C)C2)c(OC)c1 (stereo not given) | 1 | 32 | 0 | -10 | · | ·
O=C(NCc1cccnc1)c1nn2c(C(F)(F)F)cc(-c3ccccc3)nc2c1Br | 0 | -6 | 0 | -3 | · | ·
O=[N+]([O-])c1ccccc1OCCOCCn1cnc2ccccc21 | 0 | 88* | 0 | -2 | 12 | 11
Cc1cccc(NC(=O)C2CCCN2C(=O)OC(C)(C)C)c1 (stereo not given) | 0 | 77* | 0 | -7 | 5 | 1
CCOC(=O)c1c2n(c3nc4ccccc4nc13)CCCN2 | -1 | -6 | 0 | 2 | · | ·
O=P(OCCN1CCOCC1)(c1ccccc1)c1ccccc1 | 2 | 57* | 0 | -1 | 6 | 11
C=CCc1cccc(Cl)c1OCCCN1CCNCC1 | 0 | 53* | 0 | -5 | 6 | 7
CCOC(=O)CCC(=O)N1CCC(Cn2cnc3ccccc32)CC1 | 2 | 59* | 0 | 4 | 7 | 13
CCN1CCN(CC(=O)Nc2nnc(C)s2)CC1 | 0 | 74* | 0 | 4 | 8 | 9
CCc1ccc(NC(=O)C2c3cc(OC)c(OC)cc3C(=O)N(C)C2c2cccnc2)cc1 (stereo not given) | -1 | -19 | 0 | -20 | · | ·
Cc1ccc(Nc2cc(C)nn2-c2nc(C)cc(C)n2)cc1 | 0 | 2 | 0 | 11 | · | ·
O=C(NC1CCCC1)C1CCN(S(=O)(=O)N2CCOCC2)CC1 | -1 | 17 | 1 | -1 | · | ·
SMILES | GPR151 activ | MITF primary | FBW7 act | TEAD-YAP block | MITF confirm | AlphaScreen intf2
CC(=O)N1CCN(Cc2ccc3c(c2)CN(C(=O)Cc2cccc(F)c2)CCO3)CC1 | 3 | -3 | 0 | 7 | · | ·
Cc1ccc(CN2CCN(c3ccc([N+](=O)[O-])cc3)CC2)s1 | 0 | 70* | 1 | 2 | -3 | 3
NCCNCCOCCOc1cccc(Cl)c1Cl | -1 | 51* | 0 | 1 | 10 | 22
Cc1nn(C(=O)c2ccc(F)cc2)c(C)c1S(=O)(=O)N1CCCCC1 | 0 | 8 | 0 | 4 | · | ·
c1ccc(-c2ccccc2OCCOCCN2CCNCC2)cc1 | 3 | 76* | 0 | 9 | 8 | -3
CS(=O)(=O)N1N=C(c2ccc(Br)cc2)CC1c1cc2ccccc2nc1Cl (stereo not given) | 0 | 8 | 0 | 13 | · | ·
O=C(Nc1ccccc1C(=O)O)c1cncc(Br)c1 | -4 | 57* | 0 | -9 | 11 | 14
Cc1ccc(S(=O)(=O)N[C@H](C(=O)Oc2ccc([N+](=O)[O-])cc2)C(C)C)cc1 | 1 | 0 | 0 | 3 | · | ·
FC(F)(F)c1cc(-c2cnn3c(NC4CCCNC4)ccnc23)cc(C(F)(F)F)c1 (stereo not given) | 2 | -16 | 0 | 2 | · | ·
CCOc1ccccc1CN1CCN(Cc2ccc3c(c2)OCO3)CC1 | 1 | 52* | 0 | 2 | 4 | 0
CCc1cc(OCCOCCN2CCN(CC)CC2)ccc1Cl | -2 | 68* | 0 | -20 | 4 | 18
FC(F)(F)c1ccc(-c2noc(-c3cc(-c4ccc(Cl)cc4)nc4ccccc34)n2)cc1 | 1 | 56* | 1 | -10 | -11 | -12
Cc1cccc(NC(=O)CN2C(=O)CCSc3ccccc32)c1 | 1 | 5 | 0 | -7 | · | ·
Cc1ccc(S(=O)(=O)N2CCN(Cc3ccccc3[N+](=O)[O-])CC2)cc1 | 3 | 78* | 0 | 1 | 9 | 15
O=C(CNC(=O)c1cccc(Br)c1)N/N=C/c1cn[nH]c1-c1ccccc1 | 0 | 2 | 0 | 7 | · | ·
Cc1nc(NCCCN(C)C)c2c3c(sc2n1)CCCC3 | -1 | 51* | 0 | -8 | 14 | 13
COc1cc(CN2CCN(C(=O)CC(C)C)CC2)cc(OC)c1OC | 1 | 70* | 0 | 4 | 6 | 2
Cc1cc(C)nc(N/C(=N/C(=S)Nc2ccccc2)N2CCCCC2)n1 | 1 | -12 | 0 | -29 | · | ·
Fc1cccc(CN2CCN(C3CCCC3)CC2)c1 | 0 | 52* | 0 | 3 | -17 | -8
Cc1cc(NCCc2ccccc2)nc(-c2ccccc2O)n1 | 0 | 82* | 0 | -21 | -22 | 0
Cc1nc(C)c(C(=O)Nc2ccc(C(N)=O)cc2)o1 | 0 | 2 | 0 | -10 | · | ·
CC(=O)N1CCC(N(C(=O)CCC(=O)NCc2ccccn2)C2CC2)CC1 | 2 | 2 | 0 | 9 | · | ·
CC1CN(Cc2ccccc2Br)CC(C)O1 (stereo not given) | -1 | 67* | 0 | 0 | 1 | 4
COc1ccccc1NS(=O)(=O)c1cc(C(=O)Nc2ccccc2)ccc1OC | -2 | 14 | 0 | 7 | · | ·
Cc1cc(O)c(C(c2ccccc2Cl)c2c(O)cc(C)n(C)c2=O)c(=O)n1C | 3 | -8 | 0 | 6 | · | ·
